Test results taken from the supplement of paper PMC4166925.
± gives the standard deviation of the averaged measurements. Whole data set: some 33,000 sequences, median “E-score (dimensionless, -0.5 to 0.5)” near -0.046, cut for the highest 2% near 0.36. The sample as a whole holds a higher share of the highest values than the screen did.

System: T1, SpTbr T-box DNA-binding domain (GST fusion)
T1 sequence: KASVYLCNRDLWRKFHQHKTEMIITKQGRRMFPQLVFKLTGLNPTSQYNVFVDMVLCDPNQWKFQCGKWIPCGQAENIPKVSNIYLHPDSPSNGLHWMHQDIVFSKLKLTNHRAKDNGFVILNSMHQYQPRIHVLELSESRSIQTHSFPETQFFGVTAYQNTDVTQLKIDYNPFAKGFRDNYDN
Assay: PBM E-score of 8-mer (E-score (dimensionless, -0.5 to 0.5)); Tbr is Tbrain of the sea star Patiria miniata (Pm) or the sea urchin Strongylocentrotus purpuratus (Sp); higher = stronger binding preference
Conditions: the construct has about 5 more residues each side
Procedure, shortened: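 Each ungapped 8-mer received an enrichment E-score from the Universal PBM Analysis Suite, averaged over duplicate arrays. The proteins were Tbr T-box DNA-binding domains, covering the whole T-box plus about five flanking residues, fused to GST and expressed in BL21 E. coli at 20 °C before glutathione affinity purification. Universal Agilent oligonucleotide arrays were made double-stranded by primer extension and incubated with 200 nM protein in PBS (pH 7.5). The arrays were then scanned and quantified, and every 8-mer was scored from probe intensities.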

Sequence	PBM E-score of 8-mer
ACCAGCTA	-0.0508 ± 0.0037
GCTACCTA	-0.0771 ± 0.051
CGCGAAGC	0.324 ± 0.033
GAGTTGGA	-0.0967 ± 0.023
AAACAGCT	0.0803 ± 0.013
GACGTGAC	0.235 ± 0.032
CACTTGTC	0.375 ± 0.012
AGACCTTC	-0.26 ± 0.016
GTGCGAAA	0.4765 ± 0.0018
CACTCACA	0.377 ± 0.017
CGTGGGAC	0.0261 ± 0.0086
ACGGTGCG	0.298 ± 0.024
CTTGGAAC	-0.26 ± 0.046
GGCGTCAC	0.373 ± 0.024
AACTTGCG	0.198 ± 0.0091
ACAGTTGA	0.2 ± 0.059
AGCAAAGC	-0.0455 ± 0.048
GCCGTGAA	0.354 ± 0.018
ACAATCAG	-0.0516 ± 0.0027
CAAGTGTA	0.249 ± 0.051
ATGGGGGC	-0.283 ± 0.021
CGGTTATA	-0.00559 ± 0.033
ACACCTGC	0.4527 ± 0.0032
CATTCACA	0.427 ± 0.014
CCACACCA	0.314 ± 0.057

Sequence	PBM E-score of 8-mer
AGTGTTAT	0.372 ± 0.045
ACACGTCA	0.319 ± 0.017
AATTGTTC	0.0645 ± 0.035
GGGGGTGA	0.289 ± 0.03
GACCGTCA	0.0838 ± 0.01
CGCAACAC	0.306 ± 0.024
CCGGTTCC	-0.27 ± 0.0077
ACCACCTC	0.343 ± 0.046
CTGTGTGA	0.341 ± 0.0081
AAGGGAAA	-0.289 ± 0.05
ATGACCTA	-0.132 ± 0.046
ACCACACT	0.328 ± 0.0063
CAAATGAG	-0.158 ± 0.037
GCGTCAAA	0.31 ± 0.029
ACCCCCCT	-0.162 ± 0.03
ATTGTGAG	0.25 ± 0.035
CGCGACAC	0.35396 ± 0.00035
AGTGTCTA	0.17 ± 0.024
CTACTACC	-0.112 ± 0.033
AAATCGTT	-0.0755 ± 0.038
CAACCTGC	0.149 ± 0.015
CCGAGACG	-0.121 ± 0.015
ACTGTCAT	0.196 ± 0.032
CTGTGTGC	0.000685 ± 0.012
CCCATCAC	0.189 ± 0.031

Sequence	PBM E-score of 8-mer
CCCACCCA	0.185 ± 0.054
GGTCACAC	0.46 ± 0.013
ACACTCCT	0.193 ± 0.021
AAGGCGCT	0.306 ± 0.035
GAACGATC	0.0814 ± 0.028
ATGAGAAA	-0.221 ± 0.031
CGCGAAAG	0.387 ± 0.015
CGAACACC	0.321 ± 0.011
CACACCTG	0.479 ± 0.0072
ACTCTCTC	0.0136 ± 0.068
GTGATCAC	0.366 ± 0.022
CGTGAGAA	0.347 ± 0.016
ACCAGTAG	-0.2 ± 0.063
CGTGACAA	0.364 ± 0.0037
AACACGTA	0.317 ± 0.018
AGGCGTGG	0.321 ± 0.044
CCCTGTAA	0.137 ± 0.0029
CCTCCTAA	-0.2059 ± 0.001
GATCACGC	0.359 ± 0.037
CACCTTTA	0.414 ± 0.0042
AACCTCGG	-0.108 ± 0.049
GCATGTCC	-0.0875 ± 0.095
AGTCCAGG	-0.396 ± 0.039
CAGGTGCC	0.388 ± 0.034
TGTGAACA	0.445 ± 0.0018

Sequence	PBM E-score of 8-mer
GCTGTGGA	0.151 ± 0.058
ATGCTAAC	0.0372 ± 0.018
TAGTGTAA	0.216 ± 0.061
ATAGCACA	0.156 ± 0.06
ACGACACG	0.226 ± 0.042
GAGGTGAC	0.429 ± 0.018
CCACGGGC	-0.227 ± 0.019
CACGTTGC	0.101 ± 0.025
AGGGGTGG	0.147 ± 0.069
TACACTCA	0.137 ± 0.013
CGAACAGA	0.0582 ± 0.028
GGCTCTCA	0.0783 ± 0.047
GGAGCGCC	0.0178 ± 0.0015
GTCACAGA	0.0552 ± 0.0087
TACCTACA	-0.24 ± 0.016
GGGTGTCA	0.475 ± 0.0055
GGTCGCGA	0.335 ± 0.017
ATTAAGAA	-0.254 ± 0.043
ACACTTTC	0.402 ± 0.027
CGTTGTGA	0.162 ± 0.028
GAGTGTAA	0.235 ± 0.04
CACAGGTG	0.453 ± 0.005
ATGGGGGG	-0.172 ± 0.0088
GACCAGTC	-0.333 ± 0.075
CGTTGACA	0.414 ± 0.0098

Sequence	PBM E-score of 8-mer
ATTCACAG	0.395 ± 0.025
CTGTGAGA	0.292 ± 0.0058
GATTGTCA	0.248 ± 0.0068
AGGTAGCG	0.143 ± 0.04
AGTGTCAG	0.371 ± 0.0097
ACTAGGTA	-0.0768 ± 0.014
CACAAGGC	-0.114 ± 0.035
ACTGCGAG	0.17 ± 0.033
TCACGCCA	0.403 ± 0.0053
AGAAGTAT	-0.0503 ± 0.0051
GGACAACA	0.0909 ± 0.012
ACGTTCAA	-0.145 ± 0.032
CATCTGTA	-0.0572 ± 0.038
ACTAGGTC	-0.14 ± 0.024
CCCAGAGG	-0.127 ± 0.05
CGTTTCAA	-0.029 ± 0.015
ACGTGAGG	0.196 ± 0.024
CACTCAAG	0.106 ± 0.095
CGCATGGC	-0.0354 ± 0.028
AGTTCACC	-0.00201 ± 0.066
CATGCGCG	0.221 ± 0.023
AACCTCAA	-0.158 ± 0.018
AAGGAGGG	-0.0491 ± 0.018
ACCAATGA	-0.0571 ± 0.11
TCTATCAA	-0.141 ± 0.0063

Sequence	PBM E-score of 8-mer
GCACCTAA	0.339 ± 0.04
GTGTGGGA	0.387 ± 0.038
ATCGCAAA	0.0887 ± 0.0029
CGTGACGA	0.311 ± 0.029
CCTTCCGC	0.168 ± 0.062
CGGGGCTA	-0.315 ± 0.0072
CGTGACGC	0.192 ± 0.033
ACGTGTCT	0.204 ± 0.034
CGCCACAA	0.0762 ± 0.081
GATAACAA	0.27 ± 0.027
ATAGAGCG	-0.0811 ± 0.011
GCCAATCC	-0.0232 ± 0.048
TATTCGGA	-0.284 ± 0.034
GGTAGGCA	-0.079 ± 0.028
GGTGCCAC	0.368 ± 0.0043
CATGACAC	0.3587 ± 0.0021
ATGTTGGG	-0.0592 ± 0.0084
CCAGTATC	-0.199 ± 0.063
GTTTAGCA	0.102 ± 0.11
ACCCGAGA	0.0223 ± 0.0071
GGGTGACC	-0.0352 ± 0.046
CCACGCGA	0.172 ± 0.028
ACACACAT	0.328 ± 0.0053
GACACCAA	0.327 ± 0.024
AGGCCATA	-0.0266 ± 0.0079

Sequence	PBM E-score of 8-mer
CAACCTAG	-0.0248 ± 0.069
GCCGACAC	0.397 ± 0.0048
GATATGCA	0.00558 ± 0.032
ACCACCTA	0.109 ± 0.065
CTCACGCC	0.397 ± 0.039
GGTCTCGA	-0.115 ± 0.014
GCTGTTAA	0.162 ± 0.0053
ACGTGTTG	0.367 ± 0.00092
GGTGGGGA	0.248 ± 0.033
CCCTTGCG	-0.0683 ± 0.034
CATAAAGA	-0.0483 ± 0.0071
AAACATTG	0.0255 ± 0.053
CTTCTCAC	0.401 ± 0.011
TCGCGAGA	0.367 ± 0.01
CCGACCTC	-0.148 ± 0.046
AACCACGT	-0.161 ± 0.017
CATCACAC	0.451 ± 0.0075
CAGAAGCC	-0.308 ± 0.064
TGCTCACA	0.3801 ± 0.0011
GGTTGACA	0.382 ± 0.017
GTCAACAA	0.333 ± 0.0095
TAACCTGA	-0.0659 ± 0.025
